SMILES strings stand for the structures. Out of some 310,000 compounds screened, about 3,600 (1.2%) were called active.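 The calls were made as follows: active = ratio plate-corrected score three or more library SD toward inhibition, starting fluorescence score within five deviations; inactive = the rest.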 Many of the other results were omitted from the sample, so actives are more common in it than they were.

For the assay, the target named is Anoctamin-1 (Mus musculus) (UniProt Q8BHY3). Nature of the assay: blockers of mouse ANO1 Ca-activated Cl channel – cell-based, HTS, primary screen (AID 588511).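 As to normalized B-score (activity score, 25-100; higher = stronger inhibition): score derived from kinetic fluorescence span divided by baseline fluorescence per well.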 Conditions: HEK293 TMEM16A/YFP iodide influx fluorescence, ionomycin; at 10 µM.
Chain of Anoctamin-1 (Mus musculus) (Q8BHY3 whole entry, looked up): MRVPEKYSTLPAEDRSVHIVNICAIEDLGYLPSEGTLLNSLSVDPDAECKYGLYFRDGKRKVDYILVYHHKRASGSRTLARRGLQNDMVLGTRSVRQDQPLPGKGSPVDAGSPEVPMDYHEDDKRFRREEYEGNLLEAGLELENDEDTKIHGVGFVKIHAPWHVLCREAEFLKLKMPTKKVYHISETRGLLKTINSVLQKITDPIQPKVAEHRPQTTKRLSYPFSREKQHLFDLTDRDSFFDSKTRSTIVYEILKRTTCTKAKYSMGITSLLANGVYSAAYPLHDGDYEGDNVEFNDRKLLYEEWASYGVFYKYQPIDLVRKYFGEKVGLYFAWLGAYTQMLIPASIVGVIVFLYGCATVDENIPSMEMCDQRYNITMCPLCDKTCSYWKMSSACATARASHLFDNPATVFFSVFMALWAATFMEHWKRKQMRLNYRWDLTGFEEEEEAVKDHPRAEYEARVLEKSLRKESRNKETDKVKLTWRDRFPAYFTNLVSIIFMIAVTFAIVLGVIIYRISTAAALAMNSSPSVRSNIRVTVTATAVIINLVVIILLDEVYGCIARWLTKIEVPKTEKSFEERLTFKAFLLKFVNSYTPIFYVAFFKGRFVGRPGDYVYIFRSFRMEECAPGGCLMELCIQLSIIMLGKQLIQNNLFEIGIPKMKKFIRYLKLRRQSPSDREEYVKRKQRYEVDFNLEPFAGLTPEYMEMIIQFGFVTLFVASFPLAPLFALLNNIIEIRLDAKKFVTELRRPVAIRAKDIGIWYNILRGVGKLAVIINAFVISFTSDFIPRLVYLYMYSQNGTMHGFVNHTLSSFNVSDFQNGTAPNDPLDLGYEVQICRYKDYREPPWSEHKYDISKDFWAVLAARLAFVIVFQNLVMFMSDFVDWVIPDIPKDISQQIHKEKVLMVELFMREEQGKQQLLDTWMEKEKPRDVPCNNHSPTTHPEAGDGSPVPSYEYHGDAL
Take `CCOc1ccc(-c2noc(CCC(=O)NC3CCCC3)n2)cc1OC`: the normalized B-score (activity score, 25-100; higher = stronger inhibition) entry was “inactive”. Take `CCNC(=O)c1ccc(OCC(=O)Nc2ccc(F)cc2)c(OC)c1`: the normalized B-score (activity score, 25-100; higher = stronger inhibition) result was “inactive”. In the case of `N#Cc1c(-c2ccc(F)cc2)nc(-c2ccccc2)[nH]c1=O`, the normalized B-score (activity score, 25-100; higher = stronger inhibition) entry was “inactive”. The value for `CCOC(=O)N1CCN(C(=O)c2ccc3nc4cc(Cl)ccc4c(=O)n3c2)CC1` was “inactive”; that for `Cc1ccc(NC(=O)CN2C(=O)NC(C)(c3ccc(Cl)cc3)C2=O)c(Br)c1` (stereo not given) was “inactive”; that for `CO/N=C/CC(=O)c1ccc(OC)cc1` was “inactive”. In the case of `COC(C[C@@H]1O[C@@H]1C(=O)[C@H](C)OCc1ccccc1)OC`, the normalized B-score (activity score, 25-100; higher = stronger inhibition) result is “inactive”. For `CC1=NN(c2ccccc2)C(=O)C1C(=O)c1ccc([N+](=O)[O-])cc1` (stereo not given), the normalized B-score (activity score, 25-100; higher = stronger inhibition) entry is “inactive”. `COc1ccc(-c2nn(C)c(=O)c3ccccc23)cc1NC(=O)COc1ccccc1`: the normalized B-score (activity score, 25-100; higher = stronger inhibition) entry is “inactive”. On to `COC(C(=O)Nc1ccc(C(C)=O)cc1)c1ccccc1` (stereo not given), for which the normalized B-score (activity score, 25-100; higher = stronger inhibition) result was “inactive”. As to `Cc1cc(C(=O)NC2CCCc3c2cnn3-c2cccc(C)c2C)c(C)o1` (stereo not given), the normalized B-score (activity score, 25-100; higher = stronger inhibition) result was “inactive”.

As to `O=C(Nc1ccc(C(=O)NCc2ccccc2Cl)cc1)C1=CSCCO1`, the normalized B-score (activity score, 25-100; higher = stronger inhibition) result was “inactive”. The figure for `C=CCC1(CC=C)CCCN1C(=O)c1cc(COc2ccc(-n3cncn3)cc2)on1` is 100 (active). With `CCOC(=O)N1CCN(Cc2nc3cc(NC(C)=O)ccc3n2C)CC1`, the normalized B-score (activity score, 25-100; higher = stronger inhibition) entry was “inactive”. The value for `CCC(=O)c1ccc(OCC(=O)Nc2ccc3nc(C)sc3c2)cc1` was “inactive”; that for `O=C(CNCCC1=CCCCC1)Nc1ccccc1N1CCCCCC1` was 25 (active); that for `COc1cc(C(C(=O)NC2CCCC2)N(C(=O)c2ccco2)c2ccccc2C(C)=O)cc(OC)c1OC` (stereo not given) was “inactive”. With `COc1ccc(S(=O)(=O)NCCCCOc2ccc(Cl)cc2)cc1`, the normalized B-score (activity score, 25-100; higher = stronger inhibition) was 25 (active). The value for `Cc1cc(C)n(CC(=O)Nc2ccc([N+](=O)[O-])cc2)n1` was “inactive”; that for `Cc1noc(C)c1COC(=O)COc1ccc(-c2ccccc2)cc1` was “inactive”; that for `Cc1ccc(CN2CCN(Cc3ccc(OCCO)cc3)CC2CCO)o1` (stereo not given) was “inactive”. On to `O=C(c1ccc(CSc2ccccc2)cc1)N1CCCCCC1`, for which the normalized B-score (activity score, 25-100; higher = stronger inhibition) entry is “inactive”.

On to `COc1ccc(C(=O)NC(=S)NNC(=O)c2c(-c3ccccc3)noc2C)cc1`, for which the normalized B-score (activity score, 25-100; higher = stronger inhibition) is 100 (active). The value for `O=C(Nc1cccnc1)c1noc2c1CCCCC2` was “inactive”; that for `O=C(Cc1c(F)cccc1Cl)Nc1ncc([N+](=O)[O-])s1` was 100 (active). As for `CC(=O)N1CCCc2cc(S(=O)(=O)N3CCCC(C(=O)N4CCN(c5cccc(Cl)c5)CC4)C3)ccc21` (stereo not given), the normalized B-score (activity score, 25-100; higher = stronger inhibition) was 100 (active). For `CCCCCC(O)c1cccc(OCc2ccc3ccccc3n2)c1` (stereo not given), the normalized B-score (activity score, 25-100; higher = stronger inhibition) was 100 (active). Regarding `COc1cccc(CNS(=O)(=O)c2ccc3c(c2)CC(C)N3C(=O)C2CCC2)c1` (stereo not given), the normalized B-score (activity score, 25-100; higher = stronger inhibition) was 100 (active).

As for `O=C(NCCc1ccc(Cl)cc1)c1cccc(N2CCCC2=O)c1`, the normalized B-score (activity score, 25-100; higher = stronger inhibition) result was “inactive”. `CN(C)CCCO/N=C(\c1ccccc1)c1ccncc1`: the normalized B-score (activity score, 25-100; higher = stronger inhibition) result is “inactive”.

For `COc1cccc(C(=O)NNS(=O)(=O)c2ccc(F)cc2)c1`, the normalized B-score (activity score, 25-100; higher = stronger inhibition) entry was “inactive”. The figure for `COc1ccc(OCCCn2cccc2/C=C2/C(=N)N3OC(C)=CC3=NC2=O)cc1` is 25 (active); for `CCSc1nsc(NC(=O)Nc2ccccc2OC)n1` it is “inactive”.

Consider `Cc1cc(C)cc(OCC(=O)Nc2nc3ccc([N+](=O)[O-])cc3s2)c1`, for which the normalized B-score (activity score, 25-100; higher = stronger inhibition) was 100 (active). The entry for `Cc1ccc(C)c(OCCC(=O)OCC(=O)NC(=O)NCc2ccccc2)c1` is “inactive”; for `Cn1ccnc1-c1nnn(-c2ccc(F)cc2)n1` it is “inactive”. On to `Cc1oc2c(F)c(F)c(F)c(F)c2c1S(=O)(=O)Nc1cccc(C(F)(F)F)c1`, for which the normalized B-score (activity score, 25-100; higher = stronger inhibition) was 100 (active).

On to `O=C(O)C1=NN(c2c(F)c(F)cc(F)c2F)C(=O)CC1`, for which the normalized B-score (activity score, 25-100; higher = stronger inhibition) entry is “inactive”.

As for `CC(C)CCNC(=O)CC1C(=O)N(Cc2ccccc2)C(C)c2nc3ccccc3n21` (stereo not given), the normalized B-score (activity score, 25-100; higher = stronger inhibition) result was “inactive”.

Turning to `O=c1c(-c2cccc(Cl)c2)c[nH]n1-c1ccccc1`, the normalized B-score (activity score, 25-100; higher = stronger inhibition) entry is “inactive”.

Consider `CSc1nc2nc3c(c(=O)n2[nH]1)CCC3`, for which the normalized B-score (activity score, 25-100; higher = stronger inhibition) result is “inactive”. On to `Cc1ccc(C)n1-c1ccncc1`, for which the normalized B-score (activity score, 25-100; higher = stronger inhibition) result is “inactive”. The entry for `O=C(O)c1ccccc1NC(=O)c1ccccc1-c1ccccc1C(=O)O` is “inactive”; for `CNC(=O)c1[nH]cnc1C(=O)N[C@@H](CC(C)C)C(=O)OC(C)(C)C` it is “inactive”; for `O=C1CCC(=O)N(O)CCCCCNC(=O)CCC(=O)N(O)CCCCCNC(=O)CCC(=O)N(O)CCCCCN1` it is “inactive”. As to `S=C(Nc1cccc(Cl)c1)Nc1ccc2c(c1)OCCO2`, the normalized B-score (activity score, 25-100; higher = stronger inhibition) result is “inactive”. The value for `CCCC(=O)Nc1ccccc1N1CCN(C(=O)c2ccccc2)CC1` was 25 (active). The value for `NC(=O)C1=C[C@@H](c2ccc3c(c2)OCO3)C[C@@H](OCCCCO)O1` was “inactive”; that for `COc1ccc(CNC(=O)CN(Cc2ccccc2Cl)C(=O)c2csnn2)cc1` was “inactive”. For the compound `CN(CC(=O)Nc1cccc(F)c1)CC(=O)Nc1cccc([N+](=O)[O-])c1`, the normalized B-score (activity score, 25-100; higher = stronger inhibition) result is “inactive”.

As to `COC(=O)c1ccc(COC(=O)C2CCN(S(=O)(=O)c3c(Cl)cccc3Cl)CC2)o1`, the normalized B-score (activity score, 25-100; higher = stronger inhibition) result was “inactive”.

With `COc1ccc(-n2c(C)cc(C(=O)COC(=O)c3cc(OC)c(OC)cc3NC(=O)c3cccs3)c2C)cc1`, the normalized B-score (activity score, 25-100; higher = stronger inhibition) entry is “inactive”. The value for `CN(C)c1ccc(/C=C2\NC(=S)N(Cc3ccccc3)C2=O)cc1` was “inactive”.

With `CC(C)OCCCNc1ncnc2c1[nH]c1ccc(F)cc12`, the normalized B-score (activity score, 25-100; higher = stronger inhibition) was 100 (active).

`Cc1ccc(-c2csc(-c3c[nH]c4ccccc34)n2)cc1`: the normalized B-score (activity score, 25-100; higher = stronger inhibition) is 100 (active). In the case of `Cn1cnc(C(F)(F)F)c1-c1ccc([N+](=O)[O-])cc1`, the normalized B-score (activity score, 25-100; higher = stronger inhibition) result is “inactive”. Regarding `COc1ccc(-c2c(-c3ccc(OC)cc3O)nc(C)nc2C(F)(F)F)cc1`, the normalized B-score (activity score, 25-100; higher = stronger inhibition) entry was “inactive”. The entry for `Cc1csc(=Nc2ccccc2)n1CCO` is “inactive”; for `O=C(NCCCn1ccnc1)C1CCCN(S(=O)(=O)c2cc(Cl)ccc2Cl)C1` (stereo not given) it is “inactive”. The value for `CCCCC(=O)Nc1ccccc1N1CCN(c2ccc(F)cc2)CC1` was “inactive”; that for `C=C(C)c1cccc(C(C)(C)NC(=O)N2CCN(c3ncccn3)CC2)c1` was “inactive”; that for `CCCCOC(=O)CCCc1ccc([N+](=O)[O-])cc1[N+](=O)[O-]` was “inactive”. The value for `O=C(C1CCN(S(=O)(=O)c2ccc(Br)s2)CC1)N1CCN(c2ccccc2)CC1` was “inactive”; that for `COC(=O)c1ccccc1NC(=S)NC(=O)c1ccccc1F` was “inactive”; that for `COc1cc(CC(=O)Nc2nc(-c3ccc(F)c(F)c3)cs2)cc(OC)c1OC` was 25 (active).

Regarding `CC(C)c1ccc2c(c1)c(SC(C)(C)C)c(CC(C)(C)C(=O)O)n2Cc1ccc(Cl)cc1`, the normalized B-score (activity score, 25-100; higher = stronger inhibition) is 100 (active). For the compound `COC(=O)[C@@H]1C[C@@]2(O)[C@H](O)[C@H](O)[C@H](O)C[C@H]2N1Cc1ccc(C(C)(C)C)cc1`, the normalized B-score (activity score, 25-100; higher = stronger inhibition) result is “inactive”. Turning to `Cc1nn(-c2ccc([N+](=O)[O-])cc2)c(N)c1-c1ccccc1`, the normalized B-score (activity score, 25-100; higher = stronger inhibition) entry was “inactive”. The entry for `Cc1ccc(OCc2nc(C#N)c(N3CCCC3)o2)cc1` is “inactive”; for `O=C(NCc1ccccn1)C1CCN(S(=O)(=O)c2ccc(Br)cc2)CC1` it is “inactive”.

Values taken from PubChem BioAssay AID588511 (Johns Hopkins Ion Channel Center, 2011).
